We go through 28 compounds from PubChem BioAssay (NCATS).

Each structure is given as a SMILES string. Values without a mark were called inactive. Inconclusive results are not listed. For some of these results: Potency and affinity values are given separately. Activity calls are given as the source filed them. Unless noted, how the calls were made is not given here.

Usually AC50 stands for the concentration at which the activity in the assay is half-maximal.

For assay [1] the following is noted: Ebola virus entry assay, green fluorescence channel.
For assay [2] the following is noted: Ebola virus entry assay, blue channel fluorescence.
The conditions of assay [3]: Ebola virus entry assay, ratio channel.
For assay [4] the following is noted: Ebola virus entry assay, reporter ratio channel; Channel type: primary.
For assay [5] the following is noted: Ebola virus entry assay, blue channel (ratio component).
A short description of assay [6]: qHTS assay for measurement of the activity of small molecule inhibitors on Zika virus induced Caspase-3 activity in human iPSC derived neural progenitor cells (hNPCs) (AID 1224857; active means well fitted curve in the direction sought with a large enough effect; an effect the other way counts as inactive or inconclusive; further: % of control where 0% means no effect; nearly all actives have a fitted effect of over 65% in size). The conditions noted are these: hNPCs ZIKV-induced caspase-3/7, Caspase-Glo luminescence, 6 h; series mostly up to 45.7 µM. The method in brief:
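Caspase-3/7 induction by a 6-hour ZIKV infection was quantified with a luminescent Caspase-Glo 3/7 reagent incubated 30 minutes at room temperature. Compounds were preincubated with hNPCs for 1 hour; inhibition was calculated against uninfected and infected control wells.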
On the technique in general: Quantitative high-throughput screening tests each substance at several concentrations.

Assay [7] can be described thus: qHTS assay for measurement of the activity of small molecule inhibitors on Zika virus induced Caspase-3 activity in human astrocytoma cells (AID 1224859; active means well fitted curve in the direction sought with a large enough effect; an effect the other way counts as inactive or inconclusive;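 further: plate controls were ZIKV-infected untreated cells for no effect and uninfected cells for full effect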). The conditions noted are these: SNB-19 ZIKV-induced caspase-3/7, luminescence, 6 h; series mostly up to 45.7 µM. Put shortly:
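In SNB-19 cells plated at 250 cells/well and grown 16-20 h, compounds were applied 1 h before ZIKV (2 FFU/cell). Six hours later caspase-3/7 luminescence was recorded.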

Assay [8] is described as follows: qHTS assay to identify small molecule inhibitors of chordoma cells - UCH-1 (AID 1259355; active means well fitted curve in the direction sought with a large enough effect; an effect the other way counts as inactive or inconclusive; further: on the % scale 0 is the no-effect control and ±100 the full control effect; nearly all actives have a fitted effect of over 55% in size). To be noted: UCH-1 chordoma viability, CellTiter-Glo, 48 h, combination; series mostly up to 46.1 µM. The method in brief: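 800 cells/well, overnight attach; compounds pinned at 15 concs, then auranofin/camptothecin/doxorubicin/rubitecan/topotecan combo added; 48hr 37 C, 5% CO2; CellTiter-Glo, 30min RT, luminescence.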

The nature of assay [9]: qHTS assay to identify small molecule inhibitors of chordoma cells - UCH-2 (AID 1259356; active means well fitted curve in the direction sought with a large enough effect; an effect the other way counts as inactive or inconclusive; further: on the % scale 0 is the no-effect control and ±100 the full control effect). The conditions noted are these: UCH-2 chordoma viability, CellTiter-Glo ATP luminescence, 48 h; series mostly up to 46.1 µM.
Wherever efficacy is given: 0% is about no effect.

With `C[C@@H]1CCN(C(=O)[C@H](CCCN=C(N)N)NS(=O)(=O)c2cccc3c2NC[C@H](C)C3)[C@@H](C(=O)O)C1`, the efficacy in [1] was -39.7%. Also, the outcome in assay [2], in [3], in assay [4] and in assay [5] was inactive.

On to `NS(=O)(=O)c1ccc(N2CCCCS2(=O)=O)cc1`, for which the efficacy in assay [1] is -36.2%. The result in assay [2], in [3], in [4] and in assay [5] was inactive.

`CC1(C)O[C@@H]2C[C@H]3[C@@H]4C[C@H](F)C5=CC(=O)C=C[C@]5(C)[C@H]4[C@@H](O)C[C@]3(C)[C@]2(C(=O)CO)O1`: the efficacy in assay [1] was 79.9%. In addition, the outcome in assay [2], in assay [3], in assay [4] and in [5] was inactive.

Turning to `CC(C)(C)CC(=O)OCC(=O)[C@@]1(O)CC[C@H]2[C@@H]3CCC4=CC(=O)C=C[C@]4(C)[C@H]3[C@@H](O)C[C@@]21C`, the efficacy in [1] is 47.7%. For the same compound, the outcome in assay [2], in assay [3] and in assay [5] was inactive. For the same compound, the half-maximal activity concentration (AC50) in assay [4] is 28.2 µM (active).

Regarding `CCC(=O)O[C@]1(C(=O)COC)[C@@H](C)C[C@H]2[C@@H]3CCC4=CC(=O)C=C[C@]4(C)C3(F)[C@@H](O)C[C@@]21C` (stereo partly drawn), the efficacy in [1] was 67.5%. The compound was classed as inactive in assay [2], in [4] and in [5]. For the same compound, in assay [3], the AC50 was 7.94 µM (active).

For the compound `COC[C@@H](c1ccc(C(F)(F)F)cc1)N1CCN(C2(C)CCN(C(=O)c3c(C)ncnc3C)CC2)C[C@H]1C`, in [1], the efficacy was 69.2%. The call in assay [2] and in assay [5] was inactive. The half-maximal activity concentration (AC50) in assay [3] and in assay [4] was 25.1 µM (active) in each case.

For `COc1ccc(-c2nc3ccc(C4=NNC(=O)CC4C)cc3[nH]2)cc1` (stereo not drawn), the efficacy in [1] was 23.5%. Also, the call in [2] and in assay [5] was inactive. Further, the half-maximal activity concentration (AC50) in [3] and in assay [4] was 14.1 µM (active) each time.

For the compound `O=C(CCCN1CCN(c2ccccn2)CC1)c1ccc(F)cc1`, the efficacy in assay [1] is 28.5%. Also, the call in assay [2], in assay [3], in [4] and in assay [5] was inactive.

`COc1cc(NS(=O)(=O)c2ccc(N)cc2)nc(OC)n1`: in [1], the efficacy was 31.6%. For the same compound, the outcome in [2], in assay [3], in [4] and in assay [5] was inactive.

As to `CCOC(=O)Cn1cccc1-c1nc(-c2ccc(OC)cc2)c(-c2ccc(OC)cc2)s1`, the efficacy in [1] is 34.5%. The half-maximal activity concentration (AC50) in assay [2], in assay [3] and in assay [4] was 0.708 µM (active) each time.

Take `CCN(CC)C(=O)Nc1ccc(OCC(O)CNC(C)(C)C)c(C(C)=O)c1` (stereo not drawn): the efficacy in assay [1] is -36%. Further, the outcome in assay [2], in assay [3], in [4] and in assay [5] was inactive.

Consider `O=C(Cn1ccnc1[N+](=O)[O-])NCCO`, for which, in assay [1], the efficacy is -27.8%. Besides, the result in assay [2], in assay [3], in [4] and in assay [5] was inactive.

For the compound `c1ccc(CNCCNCc2ccccc2)cc1`, the efficacy in assay [1] was 55.2%. Further, the compound was classed as inactive in assay [2], in [3] and in [5]. Also, the AC50 in assay [4] was 25.1 µM (active).

Consider `COc1cc2c(cc1OC)C(C(C(=O)N(CCc1ccc(OC)c(OC)c1OC)CCc1ccc(OC)c(OC)c1OC)c1ccccc1)=NCC2` (stereo not drawn), for which the efficacy in assay [1] is 62.1%. Besides, the compound was called inactive in assay [2] and in assay [5]. Also, the AC50 in assay [3] and in assay [4] was 11.2 µM (active) in each case.

As for `CCCC(=O)O[C@]1(C(=O)CC)CC[C@H]2[C@@H]3CCC4=CC(=O)CC[C@]4(C)[C@H]3[C@@H](O)C[C@@]21C`, the efficacy in [1] is 46.1%. Also, the outcome in assay [2], in assay [3], in assay [4] and in [5] was inactive.

Consider `CN1Cc2c(N)cccc2C(c2ccccc2)C1` (stereo not drawn), for which the efficacy in assay [1] is 99.7%. The AC50 in assay [2] was 17.8 µM (active); in [3], 25.1 µM (active); in assay [4] it was 25.1 µM (active). Further, in assay [5], the outcome was inactive.

On to `Nc1c2c(nc3ccccc13)CCCC2O` (stereo not drawn), for which the efficacy in assay [1] was 42.6%. In addition, the call in [2], in assay [3], in [4] and in assay [5] was inactive.

In the case of `O=C(COc1ccc(Cl)cc1)N1CCN(Cc2ccc3c(c2)OCO3)CC1`, the efficacy in [1] was 71.8%. For the same compound, the outcome in assay [2], in assay [3] and in assay [5] was inactive. The AC50 in assay [4] was 39.8 µM (active).

For the compound `c1ccc2c(c1)Sc1ccccc1N2CC1CN2CCC1CC2` (stereo not drawn), the efficacy in assay [1] is -241%. In addition, the concentration at half-maximal activity (AC50) in [2] was 5.01 µM (active); in assay [3], 3.98 µM (active); in [4] it was 3.98 µM (active). Further, the Potency result in assay [6] is “inactive”. For the same compound, in [7], the compound was classed as inactive.

As to `C[C@@H]1CC[C@H]2[C@@H](C)C(=O)O[C@@H]3O[C@@]4(C)CC[C@@H]1[C@]32OO4`, the efficacy in assay [1] was 76.3%. The outcome in assay [2], in [3], in [4], in assay [5] and in assay [7] was inactive. The Potency result in [6], in assay [8] and in assay [9] was “inactive” in each case.

In the case of `CCOP(=S)(OCC)O/N=C(\C#N)c1ccccc1`, the efficacy in [1] is -42.7%. The outcome in [2], in [3], in assay [4], in assay [5] and in assay [7] was inactive. Besides, the Potency result in [6] was “inactive”.

Take `COC(=O)Nc1nc2ccc(Sc3ccccc3)cc2[nH]1`: the efficacy in [1] was 73.8%. Besides, the outcome in [2] and in [5] was inactive. In addition, the AC50 in assay [3] and in assay [4] was 4.47 µM (active) each time.

Regarding `CC/C(=C(/CC)c1ccc(O)cc1)c1ccc(O)cc1`, in [1], the efficacy is 26.9%. In addition, the compound was called inactive in assay [2], in [3], in [4] and in assay [5].

For `CC1=C(CC(=O)O)c2cc(F)ccc2/C1=C\c1ccc(S(C)(=O)=O)cc1`, the efficacy in assay [1] was 40.3%. Further, the compound was classed as inactive in assay [2], in assay [3] and in assay [5]. The AC50 in assay [4] was 39.8 µM (active).

As for `COP(=S)(OC)Oc1ccc(S(N)(=O)=O)cc1`, the efficacy in assay [1] was -39.4%. Besides, the call in [2], in assay [3], in assay [4], in assay [5] and in assay [7] was inactive. Further, the Potency entry in assay [6] was “inactive”.

In the case of `CCCCCOc1ccccc1/C(=C\SC)n1ccnc1`, the efficacy in [1] is 106%. The outcome in assay [2], in assay [3], in [4] and in [5] was inactive.

With `CC(=O)OCC(=O)[C@@]12N=C(C)O[C@@H]1C[C@H]1[C@@H]3CCC4=CC(=O)C=C[C@]4(C)[C@H]3[C@@H](O)C[C@@]12C`, the efficacy in [1] is 27%. For the same compound, the compound was classed as inactive in assay [2], in assay [3], in assay [4] and in assay [5].

Take `CCN(CC)CC(=O)Nc1c(C)cccc1C(=O)OC`: the efficacy in assay [1] was 26%. Further, the outcome in assay [2], in [3], in [4] and in assay [5] was inactive.
